# PfHsp40 rescue: compounds rescuing yeast from Plasmodium falciparum HSP40 toxicity; S. cerevisiae expressing PfHsp40, growth rescue, ATP luminescence; hit rate 0.68% among 340,000; growth rescue, % at 12.5 µM; in the data active = growth rescue above about 28%, passing the limit was not always enough;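 also: yeast W303a lacking pdr1 and pdr3 grown in galactose medium; growth measured after three days at 30 °C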
# GDH-TPI counter-1: GDH-TPI coupled enzyme inhibition counter-screen; GDH-TPI coupled enzyme counterscreen, NADH absorbance; inhibition, % at 4.8 µM; hit rate 1.2% among 360,000; in the data active = inhibition above about 30%;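 also: 0% = DMSO wells and 100% = wells lacking the enzyme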
# PrP 5UTR inh: inhibition of PrP 5' UTR reporter expression; AID 488862; inhibition, % (test concentration not listed); hit rate 0.35% among 340,000; cell-based PrP 5' UTR mRNA reporter, plate reader; in the data active = inhibition above about 52%; also: 0 = median of the neutral control wells
# FBA Mtb inh: Mtb fructose-bisphosphate aldolase inhibition; hit rate 2.3% among 360,000; inhibition, % at 1 µM; purified M. tuberculosis FBA, fluorescence read-out; P9WQA3;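 also: 0% = vehicle and 100% = reference inhibitor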
# Target sequence (P9WQA3 whole entry, looked up): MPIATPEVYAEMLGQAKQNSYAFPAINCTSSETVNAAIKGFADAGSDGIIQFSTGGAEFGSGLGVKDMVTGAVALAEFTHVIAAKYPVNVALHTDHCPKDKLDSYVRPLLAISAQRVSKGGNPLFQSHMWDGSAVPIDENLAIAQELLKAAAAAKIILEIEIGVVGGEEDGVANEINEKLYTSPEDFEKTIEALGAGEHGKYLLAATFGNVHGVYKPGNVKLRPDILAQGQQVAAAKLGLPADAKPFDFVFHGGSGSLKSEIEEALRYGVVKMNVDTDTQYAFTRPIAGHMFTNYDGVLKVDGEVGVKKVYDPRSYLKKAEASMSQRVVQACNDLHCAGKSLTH
# BJeLR lethal: BJeLR cell viability loss | BJeLR (HRASV12) viability, CellTiter-Glo ATP luminescence, 48 h | inhibition, % (concentration not given with the values) | hit rate 0.17% among 300,000 | AID 1554; in the data active = inhibition above about 50%
# PrPC surface inh: reduces human prion protein on the cell surface | cell surface PrPC, TR-FRET read-out | inhibition, % at 13.8 µM | hit rate 0.43% among 370,000; in the data active = inhibition above about 24%; also: 0% = median of the test wells and 100% = reference compound wells
# Mtb FBA inh conf: confirmation of M. tuberculosis fructose-bisphosphate aldolase inhibitors; shares compounds with FBA Mtb inh; purified M. tuberculosis FBA, fluorescence read-out; inhibition, % at 1 µM; hit rate 78% among 5,600; AID 651616;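 also: 0% = vehicle wells and 100% = reference inhibitor wells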
# GDH-TPI counter-2: inhibits GDH-TPI coupling enzymes, flagging Mtb FBA hits; shares compounds with FBA Mtb inh; GDH-TPI coupled enzyme counterscreen, fluorescence; inhibition, % at 1 µM; hit rate 81% among 5,600; AID 652141; in the data active = inhibition above about 10%
# GDH-TPI dose: counter-screen for M. tuberculosis FBA inhibitors: GDH-TPI dose response; shares compounds with FBA Mtb inh; GDH-TPI coupled enzyme assay, fluorescence, artifact counterscreen; IC50, µM; hit rate 79% among 170; AID 652145; call rule not given here
# * = called active by the depositor; · = no result given; + = active, no number; ! = not active in a repeat. Hits are enriched below; roughly 4.5% of the tested compounds scored in any of these assays. Rule as the data show it, unless noted: active = inhibition above about 27%; inactive = the rest.
SMILES,PfHsp40 rescue,GDH-TPI counter-1,PrP 5UTR inh,FBA Mtb inh,BJeLR lethal,PrPC surface inh,Mtb FBA inh conf,GDH-TPI counter-2,others
COCCNc1nnc(SC(C)C(=O)Nc2c(C)n(C)n(-c3ccccc3)c2=O)s1 (stereo not given),-3,-9,-23,0,-1,6,·,·,
CN(C)C(=O)c1cc2c(c(-c3cccc(C4=CCCCC4)c3)n1)[C@@H](CCO)N(S(=O)C(C)(C)C)C2 (stereo not given in full),·,·,·,2,·,-5,·,·,
CC(C)NC(=O)C1Cc2c(-c3ccc4c(c3)OCO4)ccnc2O1 (stereo not given),·,4,·,52*,·,0,111*,91*,
CCc1nc2c(OCc3ccc(C(F)(F)F)cc3)cccn2c1N(C)C(=O)c1ccc(C)cc1,·,2,·,-1,·,17,·,·,
CCCCn1c(N)c(C(=O)NCCN2CCOCC2)c2nc3ccccc3nc21,0,11,-9,80*,-3,-11,+,+,
CCc1ccc2[nH]c(=O)c(C(c3nnnn3CC3CCCO3)N3CCCc4ccccc43)cc2c1 (stereo not given),0,2,-24,1,-2,-3,·,·,
N#Cc1cc2cc3c(cc2nc1SCC(=O)N1CCCC1)OCCO3,-2,6,-56,3,-4,·,·,·,
CC(C)N1CCN(Cc2ccc(OC3CCCC3)cc2)CC1CCO (stereo not given),-2,-9,-56,0,-2,-3,·,·,
CCn1cnc2c(oc3ccccc32)c1=O,3,1,-24,44*,-17,3,177*,127*,
Cn1c2ccccc2c(=O)c2ccc(NCc3ccc4c(c3)OCO4)cc21,-1,15,-38,88*,·,16,175*,110*,
O=C(NCc1cccnc1)c1sc2ccccc2c1Cl,1,-1,-18,1,-6,8,·,·,
Nc1c(C(=O)NCCN2CCOCC2)c2nc3ccccc3nc2n1Cc1ccco1,-1,19,-15,86*,-3,-20,98*,96*,
Cc1cccc(N2CCc3c2nc2ccccc2c3N)c1,0,9,-29,70*!,-5,-8,52*,37*,
CC(C)NC(=O)N(C)C[C@@H]1Oc2cc(Br)ccc2S(=O)(=O)N([C@@H](C)CO)C[C@H]1C,·,13,·,-2,·,-2,·,·,
C=CCNC(=O)c1cc2c(=O)n3cccc(C)c3nc2s1,0,18,3,93*,3,1,165*,133*,
COc1cc(C#Cc2c(-c3ccccc3)n(C)c3ccccc23)cc(OC)c1,-1,8,-7,38*,-13,2,4,-4,
Cc1ccc(-c2nnc(-c3cccs3)o2)cc1,2,9,-162,54*,-44,-7,61*,49*,
CC(=O)NS(=O)(=O)c1ccc(N=c2ssc3c2-c2ccc(C)cc2NC3(C)C)cc1,-1,20,-2,-1,0,-4,·,·,
N#Cc1ccc(OCC(=O)NNC(=O)C2CCCCC2)cc1,-1,8,-8,30*,·,0,2,0,
C/C(=N\Nc1nccnc1Cl)c1ccc(O)cc1,-1,23,-33,-1,-5,-4,·,·,
Nn1c(SCC(=O)NC2CCCCC2)nnc1-c1cc(-c2ccc(Cl)cc2)n[nH]1,·,·,·,·,·,-6,·,·,
Cc1cc(NC(=O)c2ccc(C)c([N+](=O)[O-])c2)no1,0,2,-15,2,0,-1,·,·,
Cc1cc(=O)oc2cc(NC(=O)c3ccccc3Cl)ccc12,-1,22,-152,96*,0,8,0,0,
CN1CCc2c(C#N)c(Cl)nc(Cl)c2C1,0,13,-8,68*,0,-7,4,-2,
Nc1cc(Cl)ccc1C(=O)OCC(=O)NCc1cccs1,0,2,-6,56*,·,-2,31*,21*,
SMILES,PfHsp40 rescue,GDH-TPI counter-1,PrP 5UTR inh,FBA Mtb inh,BJeLR lethal,PrPC surface inh,Mtb FBA inh conf,GDH-TPI counter-2,others
CSc1ccc(/C=C/C(=O)OCC(=O)NC2CC2)cc1,2,25,-23,46*,·,-4,95*,68*,
CCOC(=O)CC[C@@]1(C(=O)OCC)C[C@@H](CC(=O)NCCCN2CCCC2=O)C(=O)N2CCCC=C21,·,·,·,·,·,-2,·,·,
CC(C)(C)c1ccc(SC2=C[C@@]3(O)CC[C@@H](O)[C@@](Sc4ccc(C(C)(C)C)cc4)(C2=O)[C@H]3O)cc1,·,·,·,·,·,9,·,·,
Fc1ccc(-c2n[nH]c(=S)n2N=Cc2ccc(-c3ccccc3)cc2)cc1,·,·,·,·,·,-9,·,·,
COc1ccccc1C(CCN(Cc1ccccc1)C(C)=O)c1ccco1 (stereo not given),2,3,-20,-3,1,6,·,·,
CCOC(=O)[C@]12CCCCC/C=C\1N(Cc1ccc(OC)cc1)C(=O)[C@H]2CC(=O)NCCCOC,·,·,·,·,·,4,·,·,
COc1ccc(-c2cc3ccccc3n2CC(O)CN2CCN(CCO)CC2)cc1 (stereo not given),0,3,-21,33*,-1,-14,-7,-5,
CCOC(=O)[C@@]12CCCC=C1N(CCc1ccc(Cl)cc1)C(=O)[C@H]2CC(=O)N1CCCC1,·,·,·,·,·,-5,·,·,
COc1ccc(C(C(=O)NC2CCCC2)N(C(=O)c2csnn2)C2CCCC2)cc1 (stereo not given),0,2,-19,-3,4,-1,·,·,
O=C(NC1CCCCN(Cc2cccc(F)c2)C1=O)c1ccc(-c2ccccc2)cc1 (stereo not given),·,·,·,·,·,-2,·,·,
Cc1ccn2c(c1)nc(=O)c1cc(S(=O)(=O)N3CCOCC3)ccc12,0,10,-5,79*,7,4,153*,109*,
O=C(N/N=C/c1ccc(Sc2ccccn2)o1)c1cccc([N+](=O)[O-])c1,-1,25,-9,-5,-6,-7,·,·,
COc1ccc(OCC(O)CN2CCOCC2)cc1 (stereo not given),-2,-2,-10,-3,0,3,·,·,
Cc1c(C(=O)Nc2ccc(Cl)cc2)c2ccccn2c1CCc1ccncc1,6,8,-29,32*,-3,0,12,1,GDH-TPI dose=0.97*
O=C(c1cc2c(=O)n3ccccc3nc2s1)N1CCOCC1,1,25,-65,79*,15,-10,+,+,
Cc1cccn2c(=O)c3cc(C(=O)NC4CCCCC4C)n(C)c3nc12 (stereo not given),4,0,-16,13,7,5,·,·,
O=C(N/N=C/c1ccc(F)cc1)c1cc(-c2ccc3c(c2)OCO3)n[nH]1,-1,-2,-13,-1,1,6,·,·,

# High-throughput results: PubChem, several laboratories
